In PubChem BioAssay (EPA / NIEHS) one finds AC50 and outcome data, which are given here for 4 compounds.

Assay [1] can be described thus: ATG_M_32_CIS: Attagene CIS-FACTORIAL HepG2 Assay for M32 Transcription Factor (Internal Marker) (AID 2282949).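 Also: background control marker of the multiplexed CIS panel rather than a real target.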 Conditions: HepG2 Attagene cis-factorial M32 reporter, mRNA; actives raise or lower the signal. A digest of the protocol:
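Following 24 h chemical exposure of HepG2 cells transiently expressing cis-promoter reporter constructs, reporter transcript levels were determined by RT-PCR with fluorescent labelling and capillary electrophoresis, then fitted bidirectionally against DMSO.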

Assay [2] is described as follows: ATG_M_06_CIS: Attagene CIS-FACTORIAL HepG2 Assay for M06 Transcription Factor (Internal Marker) (AID 2282950). The note with it: HepG2 Attagene CIS-FACTORIAL M06 internal marker reporter; actives raise or lower the signal. An outline of the steps:
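Internal background marker within multiplexed cis-reporter HepG2 system. Cells transiently transfected, dosed 24 h; reporter mRNA measured by RT-PCR, HpaI digestion and capillary electrophoresis. Bidirectional fit relative to DMSO.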

The nature of assay [3]: ATG_MRE_CIS: Attagene CIS-FACTORIAL HepG2 Assay for human Metal Responsive Element (MRE) (AID 2282954). Conditions: HepG2 MRE cis-reporter transcription, Attagene multiplex; actives raise or lower the signal. An outline of the steps:
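HepG2 cells transiently transfected with multiple cis-element reporter units measure endogenous MTF1-driven transcription. After 24 h compound exposure, reporter mRNA is quantified by RT-PCR with 6-FAM labelling, HpaI digestion and capillary electrophoresis; bidirectional fits versus DMSO.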

In assay [4] the target is Paired box protein Pax-6 (Homo sapiens) (UniProt P26367). Nature of the assay: ATG_Pax6_CIS: Attagene CIS-FACTORIAL HepG2 Assay for human Paired Box 6 (PAX6) (AID 2282956). Conditions: HepG2 CIS-FACTORIAL PAX6 reporter transcription, RNA readout; actives raise or lower the signal. An outline of the steps:
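After twenty-four hours of chemical exposure, transfected HepG2 cells are harvested for RNA. Cis-promoter reporter transcripts are amplified, fluorescently labelled and sized by capillary electrophoresis, with gain and loss of signal scored against DMSO.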

A short description of assay [5]: ATG_RORE_CIS: Attagene CIS-FACTORIAL HepG2 Assay for human RAR-related Orphan Receptor Element (RORE) (AID 2282959). The note with it: HepG2 Attagene cis-factorial RORE reporter, mRNA; actives raise or lower the signal. A digest of the protocol:
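Cells were HepG2 carrying transfected cis-regulated reporter constructs, dosed for 24 hours. Total RNA was reverse-transcribed and reporter cDNA amplified, fluorescently labeled and sized by capillary electrophoresis. Activity was fitted bidirectionally relative to DMSO.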

The nature of assay [6]: ATG_Sox_CIS: Attagene CIS-FACTORIAL HepG2 Assay for human SRY-box transcription factor (SOX) (AID 2282960). The note with it: HepG2 Attagene cis-factorial SOX reporter, mRNA; actives raise or lower the signal. An outline of the steps: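 Transient MRTU transfection of HepG2; 24 h compound incubation; TriZol RNA, oligo(dT) RT, PCR, 6-FAM primer extension, HpaI cut, CE. Bidirectional fit, DMSO = baseline.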

For assay [7], the target named is Transcription factor Sp1 (Homo sapiens) (UniProt P08047). Nature of the assay: ATG_Sp1_CIS: Attagene CIS-FACTORIAL HepG2 Assay for human Specificity Protein 1 (Sp1) (AID 2282961). Conditions: HepG2 Sp1 cis-reporter transcription, actives raise or lower the signal. A digest of the protocol: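 Endogenous Sp1 activity was gauged in human liver HepG2 cells bearing transfected reporter units under a cis-regulating promoter. After 24 h dosing, reporter mRNA was quantified by RT-PCR with capillary electrophoresis, and activity fitted bidirectionally versus DMSO.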

Assay [8] in a line: ATG_SREBP_CIS: Attagene CIS-FACTORIAL HepG2 Assay for human Sterol Regulatory Element Binding (SREBP) (AID 2282962). The note with it: HepG2 Attagene cis-factorial SREBP reporter, mRNA; actives raise or lower the signal. A digest of the protocol: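 Twenty-four hours after chemical dosing of transfected HepG2 cultures, reporter RNA was converted to cDNA, amplified, end-labelled with 6-FAM and resolved by capillary electrophoresis. Responses were fitted relative to DMSO.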

For assay [9], the target named is Signal transducer and activator of transcription 3 (Homo sapiens) (UniProt P40763). Briefly: ATG_STAT3_CIS: Attagene CIS-FACTORIAL HepG2 Assay for human Signal Transducer and Activator of Transcription 3 (STAT3) (AID 2282963). Conditions: HepG2, Attagene cis-factorial STAT3 reporter transcription; actives raise or lower the signal. A digest of the protocol: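 HepG2 cells transiently transfected with cis-element-driven multiple reporter transcription units; after 24 h chemical exposure, reporter mRNA measured by RT-PCR, 6-FAM primer-extension labelling, HpaI digestion and capillary electrophoresis. Bidirectional fitting versus DMSO baseline.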

The nature of assay [10]: ATG_TA_CIS: Attagene CIS-FACTORIAL HepG2 Assay for human TA Basal Promoter (AID 2282964). The note with it: HepG2 Attagene CIS-factorial TA basal promoter reporter; actives raise or lower the signal. An outline of the steps: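 HepG2 cells transiently transfected with multiple reporter units under cis promoter elements, reporting endogenous transcription factor activity; this endpoint tracks the TA basal promoter as background control. Reporter mRNA after 24 h dosing measured by RT-PCR/capillary electrophoresis; bidirectional fits versus DMSO.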

A short description of assay [11]: ATG_TCF_b_cat_CIS: Attagene CIS-FACTORIAL HepG2 Assay for human T-Cell-Factor with beta-catenin (TCF/b-cat) (AID 2282965). Conditions: HepG2 TCF/beta-catenin cis-reporter transcription, actives raise or lower the signal. An outline of the steps: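 Using capillary electrophoresis as the read-out, labelled reporter cDNA fragments from transiently transfected HepG2 were sized and quantified. Exposure lasted 24 hours; activity in either direction was referenced to DMSO.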

Assay [12] can be described thus: ATG_TAL_CIS: Attagene CIS-FACTORIAL HepG2 Assay for human TAL Basal Promoter (AID 2282966).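 Also: background control endpoint measuring basal TAL promoter reporter mRNA not a specific factor.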 Conditions: HepG2 Attagene cis-factorial TAL promoter reporter; actives raise or lower the signal. A digest of the protocol: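 Fluorescence of labelled reporter cDNA fragments, resolved by capillary electrophoresis, gave the readout. Human HepG2 liver cells carried transiently transfected cis-element reporter units and were treated for 24 hours; activity was fitted bidirectionally against DMSO.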

Assay [13] in a line: ATG_TGFb_CIS: Attagene CIS-FACTORIAL HepG2 Assay for human Transforming Growth Factor (TGF) (AID 2282967). Conditions: HepG2 Attagene CIS TGFb reporter, mRNA transcription; actives raise or lower the signal. An outline of the steps:
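HepG2 cells transiently transfected with cis-promoter-driven multiple reporter units measure endogenous TF activity; reporter mRNA quantified at 24 h by RT-PCR, FAM labeling, HpaI digestion and capillary electrophoresis. Bidirectional fit vs DMSO.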

Assay [14] has as its target Heat shock factor protein 1 (Homo sapiens) (UniProt Q00613). Nature of the assay: ATG_HSE_CIS: Attagene CIS-FACTORIAL HepG2 Assay for human Heat Shock Transcription Factor 1 (HSE) (AID 2282953). The note with it: HepG2 HSE cis-reporter, Attagene RNA transcription; actives raise or lower the signal. A digest of the protocol:
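HepG2 cells transfected with cis-promoter reporter units sensing endogenous transcription factor activity; reporter mRNA quantified 24 h post-dose by RT-PCR and capillary electrophoresis of 6-FAM-labelled products. Bidirectional fitting against DMSO.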

A short description of assay [15]: ATG_PXRE_CIS: Attagene CIS-FACTORIAL HepG2 Assay for human Pregnane X Receptor Element (PXRE) (AID 2282957). Conditions: HepG2 Attagene CIS-FACTORIAL PXRE reporter, mRNA; actives raise or lower the signal. An outline of the steps:
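Transfect HepG2 with MRTUs (cis promoter elements); dose chemical, incubate 24 h; isolate RNA, RT with oligo(dT), PCR, 6-FAM label, HpaI cut, CE. Gain/loss fit vs DMSO.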

Assay [16] deals with Hypoxia-inducible factor 1-alpha (Homo sapiens) (UniProt Q16665). Briefly: ATG_HIF1a_CIS: Attagene CIS-FACTORIAL HepG2 Assay for human Hypoxia Inducible Factor 1 (HIF1A) (AID 2282951). The note with it: HepG2 Attagene cis-factorial HIF1a reporter transcription; actives raise or lower the signal. A digest of the protocol: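 Measures endogenous transcription-factor activity through cis-regulated reporter mRNA in HepG2. Cells dosed 24 h; transcripts quantified by RT-PCR with 6-FAM-labelled products separated by capillary electrophoresis; DMSO serves as negative control.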

Assay [17] can be described thus: ATG_PBREM_CIS: Attagene CIS-FACTORIAL HepG2 Assay for human Phenobarbital-responsive Enhancer Module (PBREM) (AID 2282955). Conditions: HepG2 PBREM cis-reporter, Attagene multiplexed transcription; actives raise or lower the signal. A digest of the protocol:
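Fluorescence of labelled reporter cDNA fragments, resolved by capillary electrophoresis, gives mRNA induction in transfected HepG2 cells treated for 24 h; DMSO serves as negative control and baseline.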

Assay [18] is described as follows: ATG_PPRE_CIS: Attagene CIS-FACTORIAL HepG2 Assay for human Peroxisome Proliferator-activated Response Element (PPRE) (AID 2282958). Conditions: HepG2 PPRE cis-element reporter, Attagene transcription factor profiling; actives raise or lower the signal. An outline of the steps:
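Cells are first transfected transiently with the multiplexed reporter library, then dosed for 24 h. Total RNA is reverse-transcribed, amplified, fluorescently end-labeled and HpaI-cut before capillary electrophoresis; activity is fitted bidirectionally against DMSO controls.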

Assay [19] can be described thus: ATG_VDRE_CIS: Attagene CIS-FACTORIAL HepG2 Assay for human Vitamin D Receptor Element (VDRE) (AID 2282968). Conditions: HepG2 VDRE cis-reporter transcription, actives raise or lower the signal. A digest of the protocol:
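HepG2 cells transiently transfected with cis-element reporter units, dosed 24 h; reporter mRNA measured by RT-PCR, 6-FAM labeling, HpaI digestion and capillary electrophoresis. Activity fitted bidirectionally against DMSO baseline.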

Assay [20] concerns the target Hepatocyte nuclear factor 6 (Homo sapiens) (UniProt Q9UBC0). Briefly: ATG_HNF6_CIS: Attagene CIS-FACTORIAL HepG2 Assay for human Hepatocyte Nuclear Factor 6 (HNF6) (AID 2282952). Conditions: HepG2 Attagene cis-factorial HNF6 reporter transcription; actives raise or lower the signal. An outline of the steps:
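HepG2, transient MRTU transfection (cis promoters); 24 h chemical exposure; total RNA → oligo(dT) RT → PCR → 6-FAM labelling → HpaI cut → CE; bidirectional fit vs DMSO.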

Where “and” joins values, the source holds several entries; their conditions need not be identical. Identical values can stand only once. Where a structure was tested more than once in an assay, its records may differ in their call. Calls of active or inactive are those of the source. The calls were made as follows: active = hit-call score of the fitted dose curve at least 0.9, where 1 is the maximum; inactive = score below 0.9.

Heat shock factor protein 1 (Homo sapiens), sequence (Q00613 whole entry, looked up): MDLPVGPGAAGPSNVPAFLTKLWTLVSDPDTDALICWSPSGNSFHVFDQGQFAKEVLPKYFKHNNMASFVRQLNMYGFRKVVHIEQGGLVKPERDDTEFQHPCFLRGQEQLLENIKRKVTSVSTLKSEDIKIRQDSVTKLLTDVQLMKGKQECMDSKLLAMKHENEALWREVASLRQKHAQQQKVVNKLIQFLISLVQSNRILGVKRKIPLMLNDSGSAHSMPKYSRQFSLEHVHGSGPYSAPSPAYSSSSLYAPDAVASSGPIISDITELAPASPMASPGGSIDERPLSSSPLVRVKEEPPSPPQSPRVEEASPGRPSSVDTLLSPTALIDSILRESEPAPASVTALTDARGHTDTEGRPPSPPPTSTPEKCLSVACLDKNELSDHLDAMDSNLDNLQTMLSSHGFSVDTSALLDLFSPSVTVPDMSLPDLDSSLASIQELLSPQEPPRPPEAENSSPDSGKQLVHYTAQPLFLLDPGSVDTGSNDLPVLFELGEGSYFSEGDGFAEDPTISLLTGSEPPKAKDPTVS
Transcription factor Sp1 (Homo sapiens), sequence (P08047 whole entry, looked up): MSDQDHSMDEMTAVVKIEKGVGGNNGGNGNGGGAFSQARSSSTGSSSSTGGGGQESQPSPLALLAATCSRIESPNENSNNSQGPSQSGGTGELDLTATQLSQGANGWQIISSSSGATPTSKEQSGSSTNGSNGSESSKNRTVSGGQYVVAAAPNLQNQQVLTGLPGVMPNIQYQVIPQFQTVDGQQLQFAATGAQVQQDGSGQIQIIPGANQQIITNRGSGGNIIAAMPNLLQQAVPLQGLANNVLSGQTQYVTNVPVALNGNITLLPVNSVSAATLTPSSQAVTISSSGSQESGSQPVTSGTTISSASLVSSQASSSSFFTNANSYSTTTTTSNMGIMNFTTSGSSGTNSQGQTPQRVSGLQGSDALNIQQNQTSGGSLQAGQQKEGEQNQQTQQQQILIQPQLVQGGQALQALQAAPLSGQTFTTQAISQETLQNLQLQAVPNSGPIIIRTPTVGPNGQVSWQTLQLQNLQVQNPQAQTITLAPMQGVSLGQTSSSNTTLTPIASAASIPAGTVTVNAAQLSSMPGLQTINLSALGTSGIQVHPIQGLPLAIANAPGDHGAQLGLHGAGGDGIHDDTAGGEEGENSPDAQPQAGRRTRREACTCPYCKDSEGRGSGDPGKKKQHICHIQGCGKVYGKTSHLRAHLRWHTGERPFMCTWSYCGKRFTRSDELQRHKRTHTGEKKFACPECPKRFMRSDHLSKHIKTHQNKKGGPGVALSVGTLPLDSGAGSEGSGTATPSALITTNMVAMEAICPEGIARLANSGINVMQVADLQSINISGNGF
Hypoxia-inducible factor 1-alpha (Homo sapiens), sequence (Q16665 whole entry, looked up): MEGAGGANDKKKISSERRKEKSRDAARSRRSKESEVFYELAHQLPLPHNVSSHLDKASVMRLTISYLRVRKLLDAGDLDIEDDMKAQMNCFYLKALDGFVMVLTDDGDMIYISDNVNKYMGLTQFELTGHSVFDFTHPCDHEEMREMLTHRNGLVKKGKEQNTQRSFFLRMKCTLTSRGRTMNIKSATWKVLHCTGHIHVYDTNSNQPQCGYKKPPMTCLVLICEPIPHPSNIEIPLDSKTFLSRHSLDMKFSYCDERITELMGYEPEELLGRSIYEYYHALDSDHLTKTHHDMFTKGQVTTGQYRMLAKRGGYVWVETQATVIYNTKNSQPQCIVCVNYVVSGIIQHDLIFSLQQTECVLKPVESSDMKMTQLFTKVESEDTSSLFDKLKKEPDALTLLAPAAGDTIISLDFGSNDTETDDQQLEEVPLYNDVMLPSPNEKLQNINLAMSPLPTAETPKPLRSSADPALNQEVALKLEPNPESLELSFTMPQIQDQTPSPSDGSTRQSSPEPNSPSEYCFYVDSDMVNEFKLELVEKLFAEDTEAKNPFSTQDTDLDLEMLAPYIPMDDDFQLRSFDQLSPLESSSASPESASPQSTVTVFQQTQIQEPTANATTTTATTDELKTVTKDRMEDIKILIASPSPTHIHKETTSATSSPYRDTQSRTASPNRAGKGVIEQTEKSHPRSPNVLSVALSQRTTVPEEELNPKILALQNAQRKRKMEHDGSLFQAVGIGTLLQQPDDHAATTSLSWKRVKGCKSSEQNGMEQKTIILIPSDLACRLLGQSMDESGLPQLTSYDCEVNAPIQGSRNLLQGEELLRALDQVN
Paired box protein Pax-6 (Homo sapiens), sequence (P26367 whole entry, looked up): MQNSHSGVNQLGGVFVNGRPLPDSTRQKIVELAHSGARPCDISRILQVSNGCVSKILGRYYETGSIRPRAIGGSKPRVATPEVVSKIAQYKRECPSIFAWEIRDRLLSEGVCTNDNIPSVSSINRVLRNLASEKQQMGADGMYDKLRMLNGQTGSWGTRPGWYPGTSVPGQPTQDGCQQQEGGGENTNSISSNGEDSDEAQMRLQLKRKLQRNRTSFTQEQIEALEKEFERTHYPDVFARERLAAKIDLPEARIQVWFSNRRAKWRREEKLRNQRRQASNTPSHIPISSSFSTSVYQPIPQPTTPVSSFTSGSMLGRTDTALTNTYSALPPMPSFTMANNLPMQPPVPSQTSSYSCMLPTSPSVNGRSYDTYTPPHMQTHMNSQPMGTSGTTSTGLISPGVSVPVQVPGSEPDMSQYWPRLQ
Signal transducer and activator of transcription 3 (Homo sapiens), sequence (P40763 whole entry, looked up): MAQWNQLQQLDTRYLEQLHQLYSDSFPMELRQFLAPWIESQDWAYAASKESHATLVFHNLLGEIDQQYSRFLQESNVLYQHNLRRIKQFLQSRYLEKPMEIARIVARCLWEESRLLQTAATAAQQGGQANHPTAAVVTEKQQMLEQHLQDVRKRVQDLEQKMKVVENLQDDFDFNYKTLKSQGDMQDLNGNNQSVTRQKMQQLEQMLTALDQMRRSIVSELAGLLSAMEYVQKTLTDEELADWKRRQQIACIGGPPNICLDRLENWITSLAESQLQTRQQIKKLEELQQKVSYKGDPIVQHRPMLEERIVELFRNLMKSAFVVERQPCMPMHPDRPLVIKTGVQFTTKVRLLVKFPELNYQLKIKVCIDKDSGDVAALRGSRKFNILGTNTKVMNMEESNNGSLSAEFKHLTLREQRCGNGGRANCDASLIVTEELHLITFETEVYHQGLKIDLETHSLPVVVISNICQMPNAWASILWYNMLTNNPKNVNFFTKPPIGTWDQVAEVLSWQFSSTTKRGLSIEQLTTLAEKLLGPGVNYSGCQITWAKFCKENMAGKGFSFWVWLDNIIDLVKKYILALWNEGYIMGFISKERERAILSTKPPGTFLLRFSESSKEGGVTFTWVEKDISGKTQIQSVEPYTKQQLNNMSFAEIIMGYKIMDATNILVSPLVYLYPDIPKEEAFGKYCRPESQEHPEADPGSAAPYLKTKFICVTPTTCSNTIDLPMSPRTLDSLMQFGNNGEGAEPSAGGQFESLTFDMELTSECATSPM
Hepatocyte nuclear factor 6 (Homo sapiens), sequence (Q9UBC0 whole entry, looked up): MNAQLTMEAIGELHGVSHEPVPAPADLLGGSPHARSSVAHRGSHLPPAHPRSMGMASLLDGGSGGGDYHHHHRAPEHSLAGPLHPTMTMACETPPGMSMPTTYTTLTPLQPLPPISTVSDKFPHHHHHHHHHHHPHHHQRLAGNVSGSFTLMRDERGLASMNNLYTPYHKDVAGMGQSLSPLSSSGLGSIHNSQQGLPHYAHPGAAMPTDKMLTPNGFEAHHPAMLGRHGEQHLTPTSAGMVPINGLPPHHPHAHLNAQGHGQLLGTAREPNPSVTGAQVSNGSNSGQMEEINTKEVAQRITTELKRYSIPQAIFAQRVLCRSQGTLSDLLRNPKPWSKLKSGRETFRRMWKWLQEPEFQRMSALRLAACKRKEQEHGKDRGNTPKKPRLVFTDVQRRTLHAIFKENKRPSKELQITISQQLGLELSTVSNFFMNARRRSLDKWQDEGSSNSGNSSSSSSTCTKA

Broadly, the AC50 is the midpoint of the concentration-response curve, whichever way the signal moves. `O=C(CCCN1CCC(O)(c2ccc(Cl)cc2)CC1)c1ccc(F)cc1`: the AC50 in assay [1] is 62.4 µM (active); in [3], 33.4 µM (active); in assay [4], 51.2 µM (active); in assay [5], 52.4 µM (active); in [7] it was 33.4 µM (active); in [8] it was 5.07 µM (active). The AC50 is 59.5 µM (active) in assay [9], 33.4 µM (active) in [10] and 53.8 µM (active) in [12]. Besides, the call in assay [2], in [6], in assay [11] and in assay [13] was inactive.

Consider `CN(C)CCOC(c1ccccc1)c1ccccc1`, for which the call in assay [1], in assay [2], in assay [14], in assay [3], in assay [5] and in assay [6] was inactive. The compound was called inactive in [7], in [9], in assay [10], in [11], in assay [12] and in [13]. The AC50 in assay [15] is 151 µM (active).

On to `CC(C)c1c(C(=O)Nc2ccccc2)c(-c2ccccc2)c(-c2ccc(F)cc2)n1CC[C@@H](O)C[C@@H](O)CC(=O)O`, for which the outcome in assay [1], in [2], in assay [14], in [17], in [4] and in [18] was inactive. In addition, the call in assay [5], in assay [6], in assay [7], in assay [9], in [11] and in assay [13] was inactive. Besides, the AC50 is 57.9 µM (active) and 22.5 µM (active) in assay [16]; 61.4 µM (active) and 34.3 µM (active) in assay [3]; 25.3 µM (active) in assay [17]; 94.5 µM (active) in assay [4]; 5.31 µM (active) and 12.2 µM (active) in assay [15]; 66.4 µM (active) and 45 µM (active) in [10]. The AC50 is 144 µM (active) in assay [11]; 41.9 µM (active) and 20.2 µM (active) in assay [12]; 14.2 µM (active) and 7.84 µM (active) in assay [19].

As to `NCCN`, the outcome in assay [1], in assay [2], in assay [16], in assay [20], in [14] and in assay [3] was inactive. Besides, the compound was called inactive in [15], in assay [18], in assay [5], in assay [6], in [7] and in [8]. The compound was called inactive in assay [9], in assay [10], in assay [11], in assay [12] and in assay [13]. Besides, the AC50 in assay [15] is 164 µM (active).
